Test [1] in a line: qHTS assay for measurement of the activity of small molecule inhibitors on Zika virus induced Caspase-3 activity in human iPSC derived neural progenitor cells (hNPCs) (AID 1224857). Further: nearly all actives have a fitted effect of over 65% in size. In short, it runs like this: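 Cells were plated at 350 per well and grown 16 to 20 hours. Compound pretreatment lasted one hour, after which ZIKV (2 FFU/cell) was added for 6 hours. Percent inhibition was normalized between uninfected and infected controls.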

Test [2] is described as follows: qHTS assay for measurement of the activity of small molecule inhibitors on Zika virus induced Caspase-3 activity in human astrocytoma cells (AID 1224859). In short, it runs like this: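 Percent inhibition of virus-induced caspase-3/7 signal is calculated against uninfected and ZIKV-infected control cells. Cells are SNB-19, infected at 2 FFU/cell for 6 h after 1 h compound exposure.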
A general note: Quantitative high-throughput screening tests each substance at several concentrations.

Inconclusive results are not listed. Entries that show only a call come without a potency. Active and inactive are the calls of the source. The call rests on the fitted dose curve; in most records, active means well fitted inhibition curve with a large enough effect; inconclusive means small, poorly fitted or top-dose-only effect; inactive means no such curve, though single readings can be large or run the other way.
Potency means the concentration at half of the fitted maximal effect.

For `COc1cc(SC)ccc1C(=O)N1CCC(Cc2ccccc2)CC1`, the Potency entry in test [1] and in test [2] was “inactive” each time.

As for `Clc1ccc(N2CCN(Cc3c[nH]c4ncccc34)CC2)cc1`, the Potency entry in test [1] and in test [2] was “inactive” throughout.

For the molecule `c1ccc(-c2ccccn2)nc1`, the Potency result in test [1] and in test [2] was “inactive” each time.

With `OC[C@H]1O[C@@H](n2cnc3c(NC4CCCC4)ncnc32)[C@H](O)C1O` (stereo not given in full), the Potency result in test [1] is “inactive”.

For the molecule `COc1ccc(-c2cc(=O)c3c(O)c(OC)c(OC)cc3o2)cc1O`, the Potency entry in test [1] is “inactive”.

For the molecule `O=C(/C=C/c1ccc(O)c(O)c1)OCCc1ccccc1`, the Potency result in test [1] and in test [2] was “inactive” each time.

As for `NCCCCCCCCCCN`, the Potency result in test [1] and in test [2] was “inactive” throughout.

In the case of `CN(CCCOc1ccc(Cc2ccccc2)cc1)CCC(=O)O`, the Potency result in test [1] was “inactive”.

Take `O=C(CCc1ccncc1)NNC(=O)N1Cc2ccccc2Oc2ccc(Cl)cc21`: the Potency result in test [1] is “inactive”.

Consider `COc1ccc(/C=C/c2nc(NCCCN(C)C)c3ccccc3n2)cc1`, for which, in test [1], the Potency entry is “inactive”.

In the case of `CN1CCc2cc(NC(=O)Nc3cccnc3)ccc21`, the Potency result in test [1] and in test [2] was “inactive” in each case.

`c1ccc(CCNc2nc(-c3ccccc3)cs2)cc1`: the Potency result in test [1] was “inactive”.

`CC(C)c1cccc(C(C)C)c1N1C(=O)c2ccc(O)cc2C1=O`: the Potency entry in test [1] is “inactive”.

With `CCCN(CC1CC1)c1nc(C)nc(Nc2c(Cl)cc(Cl)cc2Cl)c1Cl`, the Potency result in test [1] and in test [2] was “inactive” each time.

`NCCCCC(=O)O`: the Potency entry in test [1] and in test [2] was “inactive” each time.

`CCCCCCCCc1ccc(-c2ccc(C(=O)O)cc2)cc1`: the Potency result in test [1] and in test [2] was “inactive” throughout.

For `OC[C@H]1O[C@@H](n2cnc3c(NC4CCCCC4)ncnc32)[C@H](O)[C@@H]1O`, the Potency result in test [1] and in test [2] was “inactive” in each case.

As to `CSc1ccccc1N1CCN(CCCCCC(=O)NC2CCCc3ccccc32)CC1` (stereo not given), the Potency result in test [1] and in test [2] was “inactive” in each case.

As to `Oc1ccccc1O`, the Potency entry in test [1] and in test [2] was “inactive” each time.

In the case of `Brc1c(Br)c(Br)c2n[nH]nc2c1Br`, the Potency entry in test [1] and in test [2] was “inactive” throughout.

`S=c1[nH]c(-c2ccccc2)cn1-c1ccccc1`: in test [1], the Potency result is “inactive”.

Consider `CC(C)(C=O)Cc1cc(C(C)(C)C)c(O)c(C(C)(C)C)c1`, for which the Potency result in test [1] and in test [2] was “inactive” in each case.

For `COc1ccc2c(c1)CCC1C2CC[C@@]2(C)C1CC[C@@H]2NCCCCCCN1C(=O)CCC1=O` (stereo not given in full), the Potency entry in test [1] and in test [2] was “inactive” each time.

Turning to `O=c1[nH]c2cc([N+](=O)[O-])c([N+](=O)[O-])cc2[nH]c1=O`, the Potency result in test [1] and in test [2] was “inactive” in each case.

`Oc1cc2c(cc1O)CN(C(=S)NCCc1ccc(Cl)cc1)CCC2`: the Potency entry in test [1] and in test [2] was “inactive” throughout.

For `O=C(O)CCCC[C@@H]1CCSS1`, the Potency entry in test [1] and in test [2] was “inactive” in each case.

Take `c1cnc2c(c1)ccc1cccnc12`: the Potency entry in test [1] and in test [2] was “inactive” in each case.

Turning to `COc1ccccc1CNCCCCCCNCCCCCCCCNCCCCCCNCc1ccccc1OC`, the Potency result in test [1] and in test [2] was “inactive” in each case.

Regarding `O=c1[nH]c2cc(C(F)(F)F)ccc2n1-c1cc(C(F)(F)F)ccc1O`, the Potency result in test [1] and in test [2] was “inactive” each time.

In the case of `CC1CN(S(=O)(=O)c2cccc3cnccc23)CCN1` (stereo not given), the Potency result in test [1] and in test [2] was “inactive” in each case.

Regarding `COc1cc(OC)c(/C=C2/C(=O)Nc3ccccc32)c(OC)c1`, the Potency result in test [1] and in test [2] was “inactive” each time.

For `COc1cccc(C(=O)NCCN2CCN(c3ccc(Cl)cc3)CC2)c1`, the Potency entry in test [1] and in test [2] was “inactive” throughout.

As to `N[C@@H](CC(=O)O)C(=O)O`, the Potency result in test [1] and in test [2] was “inactive” each time.

With `O=C(/C=C/c1ccc(O)cc1)c1ccc(O)cc1O`, the Potency in test [1] was 2.82 µM (active); in test [2], 1.26 µM (active).

Regarding `CCCCCCCC/C=C\CCCCCCCC(=O)NCCO`, the Potency entry in test [1] and in test [2] was “inactive” in each case.

Turning to `Fc1ccc(C(OCCCc2cnc[nH]2)c2ccc(F)cc2)cc1`, the Potency result in test [1] and in test [2] was “inactive” each time.

For the molecule `Fc1cccc(/C=N/N=C/c2cccc(F)c2)c1`, the Potency entry in test [1] and in test [2] was “inactive” throughout.

For `NC[C@@H]1O[C@H](C23CC4CC(CC(C4)C2)C3)Cc2c1ccc(O)c2O`, the Potency result in test [1] and in test [2] was “inactive” in each case.

Consider `Cc1cc2c(cc1Cl)N(C(=O)Nc1ccc(Oc3cccnc3C)nc1)CC2`, for which the Potency result in test [1] and in test [2] was “inactive” each time.

In the case of `C=C[C@H]1CN2CC[C@@H]1C[C@@H]2[C@@H](O)c1ccnc2ccc(OC)cc12`, the Potency result in test [1] and in test [2] was “inactive” in each case.

As for `NC[C@H]1O[C@@H](n2cnc3c(N)ncnc32)[C@H](O)[C@@H]1O`, the Potency entry in test [1] and in test [2] was “inactive” each time.

As for `Cc1cc(NC2CCCCC2)nc(-n2nc(C)cc2C)n1`, the Potency entry in test [1] and in test [2] was “inactive” in each case.

With `CC12C(=O)OC(=O)C1(C)C1CCC2O1` (stereo not given), the Potency result in test [1] and in test [2] was “inactive” throughout.

Take `CCCCCCCCCCCCCCCC(=O)OC(CC(=O)O)C[N+](C)(C)C` (stereo not given): the Potency result in test [1] and in test [2] was “inactive” each time.

As to `NS(=O)(=O)C#Cc1ccccc1`, the Potency result in test [1] and in test [2] was “inactive” throughout.

As to `COC(=O)c1c(C)[nH]c(C)c1C(=O)c1ccccc1Cc1ccccc1`, the Potency result in test [1] and in test [2] was “inactive” throughout.

In the case of `CN(C)CCC(c1ccc(Cl)cc1)c1ccccn1` (stereo not given), the Potency entry in test [1] and in test [2] was “inactive” throughout.

As for `S=C(S)OC1CC2CC1C1CCCC21` (stereo not given), the Potency entry in test [1] and in test [2] was “inactive” throughout.

For `Cn1ncc(S(=O)(=O)Cc2ccccc2)c(Br)c1=O`, the Potency result in test [1] and in test [2] was “inactive” each time.

(Values after PubChem BioAssay (NCATS).)
